# Data: PubChem BioAssay
# Several values for one entry are separate records, joined by “and”; a condition that tells them apart may be missing. Equal values may be shown once. Activity calls are given as the source filed them. Unless noted, the rule behind the calls is not given here.
# How the values were obtained:
# [1] = growth inhibition of BT084 medulloblastoma cells, cell-based, ICGC_MB145, cisplatin and BGB IC40 combos (AID 1671461); conditions: drug combinations, stronger effect = higher value;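 note: cells exposed to drugs for 96 hours; 0% = vehicle DMSO and 100% = high DMSO full killing control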
# [2] = growth inhibition of RCMB18 medulloblastoma cells, cell-based, cisplatin and BGB IC40 combos (AID 1671462; in the data active = inhibition above about 80%;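 note: cells exposed to compound for four days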); conditions: stronger effect = higher value
# [3] = growth inhibition of CRL1545 osteosarcoma cells, cell-based, cisplatin and BGB IC20 combos (AID 1671464; in the data active = inhibition above about 80%;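 note: cells exposed to compound for 96 hours before readout; 0% = vehicle DMSO and 100% = high DMSO killing control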); conditions: stronger effect = higher value
# [4] = circadian clock period modulators, cell-based, LOPAC library, luminescence reporter (AID 2774); conditions: circadian reporter cells, at 7 µM, actives lie on both sides;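 note: values are relative to mean of DMSO wells on each plate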
# [5] = tested on: Hepatitis C virus NS3 helicase; experiment: HCV NS3 helicase inhibitors, primary screen, biochemical, fluorescence polarization, LOPAC1280 library (AID 687035; in the data active = inhibition above about 37%); conditions: Purified HCV NS3 helicase, Cy5-dT15 ssDNA binding fluorescence polarization; stronger effect = higher value; concentration not given here
# [6] = Cy5 fluorescence quenching or enhancement artefacts, artefact control for HCV NS3 helicase inhibitor project, biochemical, LOPAC1280 (AID 687037); conditions: Cy5-DNA-NS3h complex fluorescence interference counterscreen
# [7] = sensitizers of A549 cells to miR-34 induction, primary screen, imaging, A549 dox-inducible miR-34, nuclei and caspase counts (AID 1347080;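 active = compounds whose cell count with miR-34 switched on is under 0.7 times the count with it off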); conditions: A549 miR-34 inducible, Hoechst nuclei count, 48 h
# [8] = viability rescue of complex I mutant cybrids, primary screen, cell-based, galactose medium, ATP luminescence (AID 1645843;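 active = z-score of at least 1.8 in each of two replicates, scored against plate mean and spread of sample wells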;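 note: positive z means more ATP and so rescue of galactose-driven cybrid death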); conditions: complex I mutant cybrid cells, 72 h, stronger effect = higher value
# [9] = stronger effect = lower value, cell number ratio, induced over uninduced
# [10] = measured here: relative caspase fold change +Dox/-Dox
# [11] = measured here: total cells with miR-34 induction, stronger effect = lower value
# [12] = measured here: total cells without miR-34 induction
smiles,measurement,setting,value
Nc1ccccc1NC(=O)CCCCCCC(=O)Nc1ccccc1,inhibition,"[1]; measured here: BGB IC40 combination 0.05 uM, at 0.05 µM",4.05% and -2.15%
same,inhibition,"[1]; single agent, at 5 µM",24.6% and 32.9%
same,inhibition,[2]; at 0.5 µM,7.96% (inactive) and 7.04% (inactive)
same,inhibition,"[2]; cisplatin combo, at 5 µM",43.6% and 67.7%
same,inhibition,"[2]; measured here: BGB IC40 combination, at 0.05 µM",-7.17% and -10.2%
same,inhibition,"[2]; measured here: combination with cisplatin, at 0.5 µM",5.88% and 41.6%
same,inhibition,"[2]; single agent, at 5 µM",30.6% and 7.16%
same,inhibition,[3]; at 0.5 µM,12.1% (inactive) and 5.27% (inactive)
same,inhibition,"[3]; measured here: with BGB IC20 combination, at 0.5 µM",-6.11% and -18%
same,inhibition,"[3]; measured here: with cisplatin IC20 combination, at 0.5 µM",19.9% and 16.9%
same,inhibition,"[3]; single agent, at 0.05 µM",13.3% and -6.35%
same,inhibition,"[3]; single agent, at 5 µM",14.5% and 19.2%
O=C(O)CCC/C=C\C[C@@H]1[C@@H](/C=C/[C@H](O)C2Cc3ccccc3C2)[C@@H](F)C[C@@H]1O,period change,[4],-0.195 h (inactive)
same,inhibition,[5],-2% (inactive)
same,fluorescence ratio (interference),[6],1 (inactive)
same,fold change,[7]; [9],0.962 (inactive) and 0.866 (inactive)
same,fold change,[7]; [10],1.71 and 1.08
same,cell count,[7]; [11],9120 and 5490
same,cell count,[7]; [12],9480 and 6340
same,z-score,[8],0.805 (inactive)
N#C/C(=C\c1ccc(O)c(O)c1)C(=O)c1ccc(O)c(O)c1,period change,[4],-0.055 h (inactive)
same,inhibition,[5],100% (active)
same,fluorescence ratio (interference),[6],1 (inactive)
same,fold change,[7]; [9],0.979 (inactive)
same,fold change,[7]; [10],1.26
same,cell count,[7]; [11],9140
same,cell count,[7]; [12],9340
same,z-score,[8],-0.355 (inactive)
